Screening results: PubChem BioAssay, National Center for Advancing Translational Sciences (NCATS)
Rab9 promoter act: activates the Rab9 promoter; AID 485297; Potency, µM (titrated, usually from 9.22 µM), for the others: at the highest dose activation, negative = inhibition, most hits filed as activators; actives 2.8% (n = 320,000); Huh7 Rab9 promoter-luciferase reporter, luminescence, 24 h; further: % of control where 0% means no effect; nearly all actives have a fitted effect of over 60% in size
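Steps: seed 1500 Huh7 Rab9-luc cells per well, rest 2 h at 37 °C; add compound in DMSO; incubate 24 h; add luciferase reagent, 10 min ambient; read luminescence.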
Luc counter: counter-screen: inhibitors of Kinase-Glo firefly luciferase. Potency, µM (doses to about 38.3 µM), inactives show top-dose activity change, negative = inhibition, most hits filed as inhibitors. Kinase-Glo luciferase, ATP luminescence, 8 min. actives 0.28% (n = 200,000). AID 1379; further: on the % scale 0 is the no-effect control and ±100 the full control effect; nearly all actives have a fitted effect of over 60% in size
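Recombinant Kinase-Glo luciferase, 10 uM ATP (linear range), luciferin; imidazole pH 7.2 / KCl / MgCl2 / Tween / BSA buffer; 8 min RT; luminescence.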
FLuc modulator: counter-screen for miR-21 project: firefly luciferase inhibitors or activators | purified FLuc, Km substrates, luminescence inhibition | Potency, µM (doses to about 57.5 µM), without a hit: top-dose activity change, negative = inhibition, hits mostly inhibitors | actives 6.9% (n = 360,000) | AID 588342;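 further: plate controls were vehicle for no effect and reference inhibitor for full effect; nearly all actives have a fitted effect of over 55% in size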
Target sequence (P08659 whole entry, looked up): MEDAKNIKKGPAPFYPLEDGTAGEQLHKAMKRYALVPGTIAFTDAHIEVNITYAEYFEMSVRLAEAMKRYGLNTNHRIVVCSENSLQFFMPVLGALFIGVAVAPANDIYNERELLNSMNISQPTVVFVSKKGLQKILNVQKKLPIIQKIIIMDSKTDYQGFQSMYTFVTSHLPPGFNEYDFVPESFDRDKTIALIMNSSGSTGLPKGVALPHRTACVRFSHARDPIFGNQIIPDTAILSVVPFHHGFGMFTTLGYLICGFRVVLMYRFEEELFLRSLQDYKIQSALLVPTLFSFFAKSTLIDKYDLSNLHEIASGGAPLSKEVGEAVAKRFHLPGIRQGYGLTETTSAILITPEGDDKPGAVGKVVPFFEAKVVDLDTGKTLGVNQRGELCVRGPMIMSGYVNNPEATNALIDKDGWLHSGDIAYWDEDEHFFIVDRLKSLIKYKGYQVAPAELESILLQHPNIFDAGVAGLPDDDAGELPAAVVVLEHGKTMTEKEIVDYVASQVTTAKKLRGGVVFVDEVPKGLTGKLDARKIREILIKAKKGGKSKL
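Biochemical qHTS of compounds, final roughly 60 µM downward over six points, against 10 nM purified firefly luciferase using Km concentrations of substrates (10 uM D-luciferin, 10 uM ATP) in Tris acetate pH 7.5 buffer; luminescence output.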
SMN2 splice enh: SMN2 splice variant enhancement | AID 1458 | actives 2.8% (n = 210,000) | HEK293 SMN2-luciferase splicing reporter, luminescence, 30-36 h | Potency, µM (top dose mostly 46.1 µM), for inactives: top-dose activity change, positive = activation, hits mostly activators; further: % of control where 0% means no effect; nearly all actives have a fitted effect of over 55% in size
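HEK293 cells carry an SMN2 […]–luciferase reporter in which exon 7 inclusion puts luciferase in frame. Cells were plated 10-12 h before compound addition, then incubated 30-36 h at 37C. ONE-Glo luminescence was read; sodium butyrate at 4.5 mM final served as control.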
ELG1 genotoxic: genotoxicity induction in ELG1-luciferase HEK293T cells; HEK293T ELG1-luciferase reporter, luminescence, 16 h; Potency, µM (highest dose often 46 µM), for the others: at the top dose activity change, positive = activation, usual class: activators; actives 1.3% (n = 330,000); further: % of control where 0% means no effect; nearly all actives have a fitted effect of over 60% in size
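Step 1: seed 2,000 HEK293T ELG1-luciferase cells per well. Step 2: add compound or DMSO, incubate 16 hr at 37 °C. Step 3: ONE-Glo, 30 min at room temperature, read luminescence.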
NPC1 promoter act: NPC1 promoter activation; actives 2.4% (n = 320,000); Potency, µM (series often up to 9.22 µM), inactives show at the top dose activation, actives largely listed as activators; AID 485313; Huh7 NPC1 promoter luciferase reporter, 24 h; further: % of control where 0% means no effect; nearly all actives have a fitted effect of over 60% in size
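Luminescence read-out of NPC1 promoter-driven luciferase in stably transfected Huh7 cells; compounds delivered in DMSO and left 24 h at 37C, 5% CO2, qHTS titration format.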
* marks the source's active call; other numbers are inactive results; u = inconclusive; x = no result given; [ ] = remark or other dose. Rows were chosen to be rich in hits. Some 7.5% of all compounds tested hit in one or more screens of this group. The call rests on the fitted dose curve; in most records, active means well fitted curve in the direction sought with a large enough effect; inconclusive means small, poorly fitted or top-dose-only effect, or another doubt; inactive means no such curve, though single readings can be large; an effect the other way counts as inactive or inconclusive. Potency means the concentration at half of the fitted maximal effect.

SMILES	Rab9 promoter act	Luc counter	FLuc modulator	SMN2 splice enh	ELG1 genotoxic	NPC1 promoter act
O=C(NC(O)C(=O)c1ccccc1)c1ccccn1 (configuration not stated)	-2%	x	15µM*	x	0%	-3%
Cc1cc(C)n2nc(C(=O)N/N=C/c3cn(C)nc3C)nc2n1	-7%	x	4%	x	2%	-4%
Cc1ccc2c(Cl)c(C(=O)NCC3CCCO3)sc2c1 (configuration not stated)	2.2µM*	-4%	5.4µM*	11µM*	u	2µM*
COc1cc(/C=C2/C(=O)NN(c3ccc(C)c(Cl)c3)C2=O)cc([N+](=O)[O-])c1O	6%	x	19µM*	x	1%	-4%
Cc1ccc(C)c(N2CCN(S(=O)(=O)c3ccc4[nH]c5c(c4c3)CCCCC5)CC2)c1	x	x	-5%	x	x	x
Cc1cc(C(=O)COc2ccc(F)cc2Br)c(C)n1C	28%	1%	21µM*	13%	8%	14%
CCN(C(=O)CN1C(=O)S/C(=C\c2cccc(OC)c2)C1=O)C1CCS(=O)(=O)C1 (configuration not stated)	2%	x	u	x	4%	-16%
CCCNC(=O)N1CCN(S(=O)(=O)c2ccc3c(ccn3C)c2)CC1	x	x	-5%	x	x	x
CCn1c(SCC#N)nc2c(c1=O)C1(CCCC1)Cc1ccccc1-2	5%	1%	5%	2%	-5%	-7%
Cc1nc2cc(NC(=O)NCc3ccco3)ccc2n1C	u	-6%	u	u	15µM*	27%
CCCn1nnc(NC(=O)c2ccc3c(c2)OCO3)n1	1.6µM*	x	19µM*	x	u	2.8µM*
CN(C)c1ccc(/C=C/c2nc3ccccc3c(=O)n2CCO)cc1	9%	x	-15%	x	-2%	15%
O=c1cccc2n1Cc1cc3ccccc3nc1-2	2.8µM*	-11%	19µM*	13µM*	21µM*	3.2µM*
O=C(Nc1ccc(S(=O)(=O)N2CCOCC2)cc1)C1CCN(S(=O)(=O)c2ccccc2)CC1	0%	x	3%	x	-8%	-3%
O=C(NCc1ccco1)c1ccc2ccccc2c1	u	-4%	13µM*	17%	11%	u
Cn1c(-n2c(-c3ccco3)nc3ccccc3c2=O)nc2ccccc21	-5%	-6%	21µM*	-10%	-1%	0%
O=C(Nc1ccc(NC(=O)c2cccs2)c(Cl)c1)c1cccs1	u	x	17µM*	x	u	u
COc1ccc(Cl)cc1NC(=O)CCn1nc(C)cc1C	x	x	-2%	x	x	x
Cc1ccc2nc(/C(C#N)=C/c3ccc(-c4cccc(Cl)c4)o3)[nH]c2c1	x	x	-17%	-1%	x	x
O=C(Nc1cc(F)ccc1F)C1CCN(c2nc3ccccc3n3cccc23)CC1	x	x	2%	x	x	x
O=C(c1ccccc1)N1CCN(c2ncnc3c2cnn3-c2ccccc2)CC1	u	-7%	-21%	-19%	-2%	23%
O=C(Nc1nc2ccccc2[nH]1)c1ccccc1	1.6µM*	11µM*	1.5µM*	4µM*	0.52µM*	u
COc1ccc(-c2csc(C)n2)cc1	11%	-5%	19µM*	-5%	20%	12%
COc1ccc(C(=O)/C=C2\Sc3ccccc3N2C)cc1	0.89µM*	-15%	1.2µM*	7.9µM*	1.6µM*	0.71µM*
Cn1c(SCc2ccccc2F)nnc1-c1cnccn1	3.2µM*	x	u	x	u	u
SMILES	Rab9 promoter act	Luc counter	FLuc modulator	SMN2 splice enh	ELG1 genotoxic	NPC1 promoter act
Cc1nn(Cc2c(Cl)cccc2Cl)c(Cl)c1/C=N/NC(=O)c1cccnc1	u	1%	9.5µM*	14%	10%	13%
Cc1cccc(-c2nn3c(=O)cc(CN4CCN(C(=O)/C=C/c5ccccc5)CC4)nc3s2)c1	x	x	-5%	x	x	x
COC(=O)c1cc(-c2cccc(OC)c2)on1	-3%	-4%	12µM*	-11%	2%	-2%
COc1ccc(/C=N/NC(=O)c2ccn[nH]2)cc1CSc1ccccn1	u	x	11µM*	x	u	u
COc1ccc(C(=O)COC(=O)c2ccc(NC(=O)c3ccccc3)cc2)cc1	-3%	-2%	1%	7%	19%	-6%
Cc1cccc(C)c1OCc1cc(C(=O)NCc2ccc(Cl)s2)no1	0%	x	-2%	x	-2%	-6%
O=C1Nc2ccccc2N(O)N1c1cc(-c2ccccc2Cl)no1	18%	0%	6µM*	3%	-1%	u
CCn1c(CN2CCOCC2)nc2cc(NC(=O)c3ccc([N+](=O)[O-])cc3)ccc21	x	x	-10%	x	x	x
CCCCC#Cc1nc(N)c2ncn([C@@H]3O[C@H](C(=O)NCC)[C@@H](O)[C@H]3O)c2n1	x	-2%	x	u	x	x
Cc1cccc(CCNc2nc3ccc(C)cc3n3cnnc23)c1	14%[1.84 µM]	x	17µM*	x	u	u
COC(=O)c1ccc2c(c1)C(=O)/C(=C/c1ccc(C)cc1)O2	u	-3%	u	11µM*	15%	u
CCOc1ccccc1NC(=O)C(=O)NCCc1sc2nc(-c3ccc(OC)cc3)nn2c1C	x	x	-3%	x	x	x
Cc1cc2c(c(=O)n1-c1ccccc1)C1O[C@](c3ccsc3)(Cc3cc(C#N)ccc31)O2	1%[1.84 µM]	x	1%[11.5 µM]	x	x	1%[1.84 µM]
Cc1ccc(C)c(NC(=S)N/N=C2/CCCCc3ccccc32)c1	-3%	-2%	2%	-38%	-9%	0%
CCC(=O)N1CCc2cc(Br)cc(S(=O)(=O)NCCc3ccc(OC)c(OC)c3)c21	x	x	-2%	2%	x	x
COc1ccc(NC(=O)C=C(C)C)cc1Cl	x	u	12µM*	11µM*	x	x
COc1ccc(C)c2sc(N(Cc3cccnc3)C(=O)c3cccs3)nc12	x	x	-9%	x	x	x
CC1(C)CC(=O)c2cc(C(=O)Nc3ccccc3Cl)c(=O)n(-c3ccc(Cl)cc3)c2C1	x	x	2%	x	x	x
Cc1sc2c(c1C)C(=O)NC(c1ccccc1F)N2 (configuration not stated)	u	x	17µM*	x	u	27%
COc1ccc(NC(=O)Nc2cccs2)cc1Cl	u	x	8.5µM*	x	u	u
O=C(CSc1nc2ccc(NC(=O)CSc3nnnn3-c3ccccc3)cc2s1)Nc1ccccc1	-2%	-1%	5%	-29%	13%	-4%
Cc1ccc(Cn2ccnc2C(=O)Nc2ccccc2)cc1	1.6µM*	1%	7.6µM*	16µM*	u	4µM*
COc1ccc(-n2cc(C(=O)OCc3ccc(Cl)cc3)c3ccccc3c2=O)cc1	x	x	-1%	x	x	x
COc1cc(NC(=O)CN2C(=O)C(c3ccc(Cl)cc3)=NC23CCCCC3)cc(OC)c1	x	x	-18%	-6%	x	x
CC(=O)NC1=C(Nc2ccc(N(C)C)cc2)C(=O)c2ccccc2C1=O	u	x	12µM*	x	7%	26%
O=C(Nc1ccc2oc(-c3ccccc3)nc2c1)c1ccc2ccccc2c1	x	x	3%	-9%	x	x
Cc1ccc(-c2nc3cc(Cl)ccc3o2)cc1NC(=O)c1cc([N+](=O)[O-])ccc1N1CCOCC1	x	x	u	-5%	x	x
